Data: PubChem BioAssay
Records with an inconclusive call do not appear. Activity calls are given as the source filed them.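 How the source made its calls, unless noted: active means viability at or below 10% of carrier control in both of two separate runs; inconclusive means viability at or below 10% in only one of the two runs; inactive means the rest.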

Legend:
[1] = Her2 expression decrease, cell viability multiplex – SKBR3 breast tumor cells, AlphaScreen, ATP viability, primary screen (AID 461;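 active means Her2 level under about 52% in both replicate screens, with viability over 70% of control, limit read from the data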;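 on Her2 level: lower value means less Her2 protein in the cells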;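 on viability: percent of carrier control wells set as 100% viability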); conditions: SKBR3 Her2 protein level, 18-24 h, measured here: SKBR3 viability, ATP luminescence, at 10 µM
[2] = target: Receptor tyrosine-protein kinase erbB-2 (Homo sapiens) (UniProt P04626); assay: as above; conditions: 18-24 h, at 10 µM, stronger effect = lower value
[3] = reduced viability of SK-BR-3 breast cancer cells – cell-based, 24 h, human, pilot screen (AID 572); conditions: SK-BR-3 viability, CellTiter-Glo luminescence, at 10 µM, stronger effect = lower value;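 further: compound exposure lasted between 18 and 24 h rather than exactly 24 h; 100% = carrier-treated control wells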
[4] = HUVEC growth inhibition – cell-based, human, primary screen (AID 575;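 active means viability at or below 30% in both replicate assays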;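 further: 100% = median of untreated cell wells with 0.1% DMSO on each plate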); conditions: HUVEC proliferation, CellTiter-Glo luminescence, 72 h; at 10 µM; stronger effect = lower value
[5] = H69AR cell proliferation blockers – human, duplicate replicates, primary screen (AID 580;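 active means viability at or under a set limit in both replicates, limit being median viability minus 3 SD, cut at about 48% in these data, passing the limit was not always enough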;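 further: 100% = mean luminescence of untreated wells and 0% = no signal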); conditions: H69AR lung tumor cells viability, ATP luminescence, 72 h; at 10 µM; stronger effect = lower value
[6] = MRP1 drug-resistance reversers in H69AR cells – cell-based, doxorubicin co-treatment, pilot screen (AID 601;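 active means viability loss from added drug above about 55%, and viability with drug at most 40%, in both replicates, limit read from the data, passing the limit was not always enough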); conditions: CellTiter-Glo, 72 h, at 10 µM; for differential viability (reversal): stronger effect = higher value
[7] = yeast transport mutant growth inhibition pilot in 384-well plates, post-Golgi transport modulator project (AID 636; in the data active means inhibition above about 31%); conditions: absorbance 615 nm, about 18 h, stronger effect = higher value
[8] = growth suppression of yeast trafficking mutant, preliminary HTS, modulators of trafficking downstream of Golgi apparatus project, 1536-format plate, OD 615 nm (AID 637; in the data active means inhibition above about 30%); conditions: yeast transport mutant growth, absorbance 615 nm, 18 h; stronger effect = higher value
[9] = S. cerevisiae growth inhibition in permissive medium (OD615), pilot counter-assay for S. cerevisiae lifespan shortening project, permissive growth control (AID 705;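 active means growth inhibition above 25% in both replicates, a cutoff set 3 SD above the mean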); conditions: OD615, 24 h, at 10 µM, stronger effect = higher value
[10] = S. cerevisiae growth inhibition in restrictive medium, OD615, pilot screen, restrictive growth control, yeast lifespan reduction project (AID 706;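 active means growth inhibition above a set limit, 3 SD over mean compound inhibition, in both replicates, cut at about 43% in these data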;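 further: modified DeaD lifespan yeast strain shifted to restrictive glucose medium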); conditions: OD615, 48 h, at 10 µM, stronger effect = higher value
[11] = doxorubicin toxicity protection in MRP-1 cells – H69AR cells, CellTiter-Glo, duplicate, MRP-1 activator project, pilot screen (AID 807;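 active means viability increase at or above a cutoff of the median across tested compounds plus 3 SD, cut at about 8.5% in these data, passing the limit was not always enough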;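 further: compound pretreatment 18-22 h then 72 h combined with doxorubicin; 0% = doxorubicin alone and 100% = vehicle without doxorubicin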); conditions: H69AR viability with doxorubicin, CellTiter-Glo luminescence; at 10 µM; stronger effect = higher value
[12] = viability of HCT116 without oncogenic beta-catenin – human colon tumor cells, pilot screen (AID 823;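 active means cell viability at or below a set limit in both duplicate runs, the limit being the all-compound median minus 4 SD, cut at about 23% in these data, passing the limit was not always enough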;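 further: 0% = wells killed by 20 µM Hyamine and 100% = untreated DMSO cell wells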); conditions: HCT116 beta-catenin knockout viability, CellTiter-Glo, 60 h; at 10 µM; stronger effect = lower value
[13] = viability of PTEN-null HCT116 cells – cell-based, HCT116 clonal line, CellTiter-Glo, pilot screen (AID 824;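 active means viability at or below 27.92% in each of two runs, the all-compound median minus 4 SD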;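 further: 0% = 20 µM Hyamine control and 100% = vehicle cell control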); conditions: HCT116 PTEN-deleted viability, 60 h, at 10 µM, stronger effect = lower value
[14] = RAM pathway blockade in budding yeast – dse1pr::URA3 reporter, 5-FOA selection, pilot screen (AID 869;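 active means inhibition over a set limit, the all-compound mean plus 3 SD, in both replicate runs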;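 further: 0% = DMSO wells with no growth and 100% = 10 µM 1-NA-PP1 with full growth; RAM network block rescues cells from 5-FOA so hits raise OD615 growth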); conditions: S. cerevisiae dse1pr::URA3 5-FOA growth, OD615, 2 d; at 10 µM; stronger effect = higher value; strain carries analog-sensitive mutant Cbk1 kinase
[15] = RAM signaling pathway blockade in yeast – S. cerevisiae, Pdr1DBD-CYC8 efflux-inhibited sensitized strain, primary screen (AID 1298;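 active means RAM network inhibition above 8.4% in each of two replicates, 3 SD over the compound average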;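 further: 0% = DMSO untreated cells without growth and 100% = 10 µM 1-NA-PP1 full growth; higher means more yeast growth rescued from 5-FOA killing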); conditions: S. cerevisiae cbk1-as DSE1-URA3 strain, 5-FOA growth OD615, 2 d; at 50 µM; stronger effect = higher value
[16] = H69AR cells + 2 uM doxorubicin, measured here: viability with 2 uM doxorubicin, stronger effect = lower value
[17] = H69AR cells, compound alone cytotoxicity

Chain of Receptor tyrosine-protein kinase erbB-2 (Homo sapiens) (P04626 whole entry, looked up): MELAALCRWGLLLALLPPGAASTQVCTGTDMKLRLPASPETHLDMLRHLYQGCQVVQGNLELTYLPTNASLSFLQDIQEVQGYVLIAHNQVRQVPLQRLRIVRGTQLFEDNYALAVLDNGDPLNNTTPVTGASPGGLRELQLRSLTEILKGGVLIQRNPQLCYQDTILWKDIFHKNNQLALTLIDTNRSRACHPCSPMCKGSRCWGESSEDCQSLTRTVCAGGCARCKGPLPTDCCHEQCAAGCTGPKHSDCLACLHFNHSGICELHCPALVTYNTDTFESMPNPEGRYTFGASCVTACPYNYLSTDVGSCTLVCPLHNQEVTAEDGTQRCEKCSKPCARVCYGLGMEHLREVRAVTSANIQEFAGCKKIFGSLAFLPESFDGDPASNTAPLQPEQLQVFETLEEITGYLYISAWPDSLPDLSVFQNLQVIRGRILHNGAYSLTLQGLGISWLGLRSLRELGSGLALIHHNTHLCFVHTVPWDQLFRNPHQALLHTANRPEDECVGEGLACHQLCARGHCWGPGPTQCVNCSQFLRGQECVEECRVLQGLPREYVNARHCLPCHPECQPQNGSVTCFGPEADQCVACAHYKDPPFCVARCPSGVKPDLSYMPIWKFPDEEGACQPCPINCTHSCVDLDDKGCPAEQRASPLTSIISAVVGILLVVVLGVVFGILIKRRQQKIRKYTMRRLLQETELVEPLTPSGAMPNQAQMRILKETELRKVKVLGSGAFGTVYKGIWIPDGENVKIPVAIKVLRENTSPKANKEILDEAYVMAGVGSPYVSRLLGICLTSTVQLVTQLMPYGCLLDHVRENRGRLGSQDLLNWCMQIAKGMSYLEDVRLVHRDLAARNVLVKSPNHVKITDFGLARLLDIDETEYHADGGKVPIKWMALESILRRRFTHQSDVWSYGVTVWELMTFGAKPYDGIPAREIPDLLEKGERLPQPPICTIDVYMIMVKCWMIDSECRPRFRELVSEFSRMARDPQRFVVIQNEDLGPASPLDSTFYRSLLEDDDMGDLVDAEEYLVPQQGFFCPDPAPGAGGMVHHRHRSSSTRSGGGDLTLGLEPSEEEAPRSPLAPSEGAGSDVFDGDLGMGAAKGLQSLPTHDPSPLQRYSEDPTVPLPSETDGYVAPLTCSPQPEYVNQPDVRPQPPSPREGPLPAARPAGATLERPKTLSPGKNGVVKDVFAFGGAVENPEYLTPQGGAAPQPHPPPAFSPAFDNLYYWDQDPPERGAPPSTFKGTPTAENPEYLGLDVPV

CCOc1ccc(CCN2C(=O)C3C4C=CC(C4)C3C2=O)cc1OCC (stereo not given)
83.4%: viability [6, 16]
96%: viability [1]
87.9%: viability [6, 17]
inactive: Her2 level [2] 93.5% | viability [3] 96% | viability [4] 97.7% | viability [5] 87.9% | differential viability (reversal) ([6]; H69AR cells + 2 uM doxorubicin) 4.56% | inhibition [7] -6.27% | inhibition [8] -1.67% | growth inhibition [9] 0.49% | growth inhibition [10] 3.99% | viability increase [11] -0.38% | viability [12] 102% | viability [13] 101% | inhibition [14] 1.38% | RAM network inhibition [15] 1.5%

O=C(CCn1c(=O)oc2ccccc21)NCCN1CCOCC1
104%: viability [1]
inactive: Her2 level [2] 120% | viability [3] 104% | viability [4] 93.4% | viability [5] 85.9% | differential viability (reversal) ([6]; H69AR cells + 2 uM doxorubicin) -3.67% | inhibition [7] 0.8% | inhibition [8] -6.5% | growth inhibition [9] -9.38% | growth inhibition [10] -6.78% | viability increase [11] -1.28% | viability [12] 107% | viability [13] 101% | inhibition [14] 2.63% | RAM network inhibition [15] 4.16%
85.9%: viability [6, 17]
89.6%: viability [6, 16]

Cc1ccc(N(C)C(=O)N2CCN(c3ccccn3)CC2)cc1
90.7%: viability [6, 16]
94.5%: viability [1]
inactive: Her2 level [2] 112% | viability [3] 94.5% | viability [4] 109% | viability [5] 98.2% | differential viability (reversal) ([6]; H69AR cells + 2 uM doxorubicin) 7.52% | inhibition [7] 2.27% | inhibition [8] -0.5% | growth inhibition [9] 0.955% | growth inhibition [10] 5.44% | viability increase [11] -1.03% | viability [12] 97.6% | viability [13] 97.1% | inhibition [14] 1.14% | RAM network inhibition [15] -0.55%
98.2%: viability [6, 17]

Cn1nnnc1SCC(=O)Nc1ccccc1C(=O)NCc1ccccc1
inactive: Her2 level [2] 98% | viability [3] 99% | viability [4] 108% | viability [5] 90.2% | differential viability (reversal) ([6]; H69AR cells + 2 uM doxorubicin) -4.73% | inhibition [7] -6.49% | inhibition [8] -7.33% | growth inhibition [9] -9.6% | growth inhibition [10] 4.06% | viability increase [11] -2.1% | viability [12] 97.6% | viability [13] 97.8% | inhibition [14] 1.04% | RAM network inhibition [15] 7.35%
94.9%: viability [6, 16]
90.2%: viability [6, 17]
99%: viability [1]

CCn1c(SCC(=O)Nc2cccc(C)c2)nc2c(c1=O)SC(C)C2 (stereo not given)
90%: viability [1]
76.7%: viability [6, 17]
inactive: Her2 level [2] 88% | viability [3] 90% | viability [4] 99% | viability [5] 76.7% | differential viability (reversal) ([6]; H69AR cells + 2 uM doxorubicin) 3.39% | inhibition [7] -3.07% | inhibition [8] -0.67% | growth inhibition [9] -3.52% | growth inhibition [10] -4.62% | viability increase [11] -3.09% | viability [12] 95.1% | viability [13] 88.9% | inhibition [14] 2.52% | RAM network inhibition [15] 10.2%
73.3%: viability [6, 16]

O=C(Cn1nc(Cc2cccnc2)c2ccccc2c1=O)Nc1ccc2c(c1)OCO2
76.2%: viability [6, 16]
inactive: Her2 level [2] 96.5% | viability [3] 87% | viability [4] 84.5% | viability [5] 85.2% | differential viability (reversal) ([6]; H69AR cells + 2 uM doxorubicin) 9.09% | inhibition [7] -4.8% | inhibition [8] -0.67% | growth inhibition [9] 0.565% | growth inhibition [10] 7.93% | viability increase [11] 2.16% | viability [12] 99% | viability [13] 106% | inhibition [14] 0.975% | RAM network inhibition [15] 2.81%
85.2%: viability [6, 17]
87%: viability [1]

O=C(Cn1nc(Cc2cccnc2)c2ccccc2c1=O)NCC1CCCO1 (stereo not given)
122%: viability [1]
inactive: Her2 level [2] 111% | viability [3] 122% | viability [4] 99.2% | viability [5] 92.2% | differential viability (reversal) ([6]; H69AR cells + 2 uM doxorubicin) -3.21% | inhibition [7] -3.33% | inhibition [8] 3.5% | growth inhibition [9] -1.69% | growth inhibition [10] 6.33% | viability increase [11] -1.12% | viability [12] 105% | viability [13] 99.1% | inhibition [14] 1.01% | RAM network inhibition [15] 5.65%
92.2%: viability [6, 17]
95.4%: viability [6, 16]

CCOC(=O)N1CCC(NC(=O)c2ccc3c(c2)N(CC)CCS3)CC1
94.5%: viability [1]
74.2%: viability [6, 17]
inactive: Her2 level [2] 91.5% | viability [3] 94.5% | viability [4] 100% | viability [5] 74.2% | differential viability (reversal) ([6]; H69AR cells + 2 uM doxorubicin) -5.34% | inhibition [7] -6.93% | inhibition [8] -0.33% | growth inhibition [9] -10.9% | growth inhibition [10] -0.105% | viability increase [11] -3.08% | viability [12] 98.2% | viability [13] 97% | inhibition [14] 3.51% | RAM network inhibition [15] 2.26%
79.6%: viability [6, 16]

COC(=O)CCC(=O)Nc1ccc(OC)cc1
104%: viability [1]
inactive: Her2 level [2] 84% | viability [3] 104% | viability [4] 121% | viability [5] 85.1% | differential viability (reversal) ([6]; H69AR cells + 2 uM doxorubicin) -13.2% | inhibition [7] -6.22% | inhibition [8] 0.98% | growth inhibition [9] -2.88% | growth inhibition [10] -6.16% | viability increase [11] -1.06% | viability [12] 98.6% | viability [13] 101% | inhibition [14] 0.605% | RAM network inhibition [15] 2.52%
85.1%: viability [6, 17]
98.3%: viability [6, 16]

Cn1c(=O)[nH]c(=O)c2c1nc(N1CCCCC1)n2CCSc1ncccn1
101%: viability [1]
92.5%: viability [6, 16]
inactive: Her2 level [2] 89.5% | viability [3] 101% | viability [4] 102% | viability [5] 88.8% | differential viability (reversal) ([6]; H69AR cells + 2 uM doxorubicin) -3.65% | inhibition [7] -3.2% | inhibition [8] 0.83% | growth inhibition [9] 1.54% | growth inhibition [10] -4.51% | viability increase [11] 1.1% | viability [12] 101% | viability [13] 103% | inhibition [14] 2.44% | RAM network inhibition [15] -0.42%
88.8%: viability [6, 17]
